Source: PubChem (National Center for Advancing Translational Sciences (NCATS))
Only some compounds are listed: those with a hit (about 18% of all), similar ones and a draw of the others.
IL1B secr inh: blocks inflammasome-driven IL-1 beta release | THP-1 LPS/ATP IL-1B secretion, AlphaLISA, 16 h; stronger effect = lower value | activity change, % at 57.5 µM | 4.7% of 360,000 active | AID 743279; in the data active = activity change below about -50%; inconclusive = mostly about -30% to -49%
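Secreted IL-1B measured by AlphaLISA bead assay after 16 h compound exposure of THP-1 cells; compounds (final up to 57.5 uM) added 1 h before LPS (250 ng/mL) and ATP (1.25 mM) stimulation; lower signal means less secretion.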
TDP1 cell CPT: DT40-hTDP1 cell growth loss with CPT; chicken DT40 Tdp1-/-;hTDP1 cells + 20 nM CPT, ATP luminescence, 48 h; 12% of 420,000 active; Potency, µM (doses to about 46.2 µM), for the others: at the top dose activity change, negative = growth inhibition, actives largely listed as inhibitors; also: potency is read from the fitted curve at half-maximal effect; nearly all actives have a fitted effect of over 55% in size
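Chicken DT40 Tdp1-/- cells stably complemented with human TDP1 were seeded at 400 cells/well in medium containing 20 nM camptothecin, exposed to pin-transferred compounds, and grown at 37 °C for at least 48 hr. Viability was read as ATP luminescence.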
LDHA block: blocks human lactate dehydrogenase A. P00338. activity change, % (values are at about 110 or 230 µM). 0.15% of 480,000 active. purified LDHA, NADH/diaphorase-resazurin fluorescence; stronger effect = lower value; in the data active = activity change below about -30%; inconclusive = mostly about -25% to -30%;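 also: plate controls were DMSO wells for no effect and wells without enzyme for full effect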
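LDH5 2 nM; NADH 0.06 mM, pyruvate 0.2 mM; 200 mM Tris pH 7.4, EDTA, Tween-20; 5 min RT. Detection: diaphorase 0.133 mg/mL + resazurin 37 µM, fluorescence ex540/em590 at 0 and 20 min; normalized to enzyme-free and DMSO wells.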
TDP1 cell noCPT: qHTS for Inhibitors of human tyrosyl-DNA phosphodiesterase 1 (TDP1): qHTS in cells in absence of CPT. DT40 Tdp1-/- hTDP1 cells, no CPT, ATP luminescence, 48 h. Potency, µM (highest dose often 46.2 µM), for the others: at the top dose activity change, negative = growth inhibition, usual class: inhibitors. 15% of 420,000 active. AID 686978, 2013; also: potency is read from the fitted curve at half-maximal effect; nearly all actives have a fitted effect of over 55% in size
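Camptothecin absent (DMSO only). Human TDP1-complemented DT40 knockout cells, 400 cells/well, 37 °C for minimum 48 hr; ATP measured via CellTiter-Glo, 30 min dark incubation, luminescence.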
VP16 counter: counter-screen for ROR gamma inhibitors: Gal4-VP16 reporter. Drosophila S2 Gal4-VP16 UAS-luciferase, luminescence, 20 h. Potency, µM (highest dose often 53.6 µM), without a hit: at the highest dose activity, negative = inhibition, hits mostly inhibitors. 3.5% of 310,000 active;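 also: Gal4-VP16 expression switched on by copper sulfate through the metallothionein promoter; potency is read from the fitted curve at half-maximal effect; nearly all actives have a fitted effect of over 50% in size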
RORg inh: ROR gamma (mouse) transcription inhibition; P51450; Drosophila S2 Gal4-RORgamma UAS-luciferase reporter, 20 h; Potency, µM (titrated, usually from 53.6 µM), for inactives: at the highest dose activity change, negative = inhibition, actives largely listed as inhibitors; 5.4% of 310,000 active; AID 2551; also: potency is read from the fitted curve at half-maximal effect; nearly all actives have a fitted effect of over 60% in size
Target sequence (P51450 whole entry, looked up, the tested form may be a part): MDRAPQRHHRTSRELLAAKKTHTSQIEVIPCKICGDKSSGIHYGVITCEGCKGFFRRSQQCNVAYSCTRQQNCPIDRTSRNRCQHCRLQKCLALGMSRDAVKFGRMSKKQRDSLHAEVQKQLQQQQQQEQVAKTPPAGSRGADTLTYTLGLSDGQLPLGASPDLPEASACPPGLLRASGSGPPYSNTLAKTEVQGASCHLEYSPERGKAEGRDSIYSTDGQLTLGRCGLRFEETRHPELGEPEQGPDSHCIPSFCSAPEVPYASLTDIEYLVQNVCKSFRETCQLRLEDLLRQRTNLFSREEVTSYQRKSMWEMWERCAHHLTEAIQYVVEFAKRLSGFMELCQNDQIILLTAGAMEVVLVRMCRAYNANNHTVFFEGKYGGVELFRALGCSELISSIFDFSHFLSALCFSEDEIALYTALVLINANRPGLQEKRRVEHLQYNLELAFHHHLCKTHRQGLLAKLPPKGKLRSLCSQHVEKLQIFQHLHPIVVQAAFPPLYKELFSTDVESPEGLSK
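Stably transfected Drosophila Schneider cells are the test system, with ROR gamma fused to Gal4 and luciferase under UAS control; luminescence is read after 20 hr of 700 uM copper sulfate induction at ambient temperature.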
Numbers without * were called inactive; ? = inconclusive; nt = no result given; [ ] = another dose, or the depositor's remark. Unless noted, calls follow the shape of the dose curve; as a rule, active = well fitted curve in the direction sought with a large enough effect; inconclusive = small, poorly fitted or top-dose-only effect, or another doubt; inactive = no such curve, though single readings can be large; an effect the other way counts as inactive or inconclusive. Unless noted, % is scaled to controls: 0 for no effect and ±100 for the full control effect.

SMILES	IL1B secr inh	TDP1 cell CPT	LDHA block	TDP1 cell noCPT	VP16 counter	RORg inh
C=CCn1c(SCc2ccc(C#N)cc2)nnc1-c1cccc(OC)c1	-10	?	-6	?	-7%	19%
CCOC(=O)[C@]12Cc3c(cc(OC)c(OC)c3OC)[C@H]1N(CCC(=O)OC)C(=O)c1cc(OC)ccc12	-116*	?	1	16µM*	nt	nt
CC(=O)Nc1ccc2nc(-c3ccccc3)oc2c1	nt	nt	2	nt	nt	nt
CCOc1ccc(-n2ccnc(SCC(=O)Nc3ccc(OC)cc3OC)c2=O)cc1	-10	21µM*	1	23µM*	nt	nt
COc1ccc(NC(=S)NC(C)Cc2cccs2)cc1 (stereo not drawn)	-14	-17%	-1	-32%	2.8µM*	14µM*
CCOc1ccc(NC(=S)N2CCC(C(=O)c3ccc(OC)cc3)CC2)cc1	-7	16µM*	-7	18µM*	nt	nt
COc1cccc(CN(C)C(=O)CNC(=O)c2ccc(-c3ccccc3)cc2)c1OC	-63*	?	-2	?	2%	?
COC(=O)C1=CN(C)C=C(C(=O)OC)C1c1ccc(O)c(OC)c1	0	3%	3	-9%	0%	3%
COc1ccc(CNC(=O)O[C@]23C[C@H]4C(=O)N(c5ccccc5)C(=O)[C@H]4C[C@@]2(O)CN(S(=O)(=O)c2ccc(C)cc2)C3)cc1OC	9	-5%	-10	-9%	nt	nt
CCc1ccc(C2C=C(c3ccc(Br)cc3)Nc3ncnn32)cc1 (stereo not drawn)	nt	nt	12	nt	nt	nt
Cc1ccc(S(=O)(=O)N2CCN(C(=O)c3ccc(Cn4nnc5ccccc54)cc3)CC2)cc1	nt	nt	11	nt	nt	nt
Cc1ccc(NC(=O)CN(C)C(=O)c2cc3cc(C)ccc3nc2C)cc1	nt	nt	0	nt	nt	nt
CC(C)[C@H](NC(=O)c1ccccc1F)C(=O)OCC(=O)Nc1sccc1C(N)=O	29	?	-13	12µM*	nt	nt
Cc1cc2c(cc1C)N(Cc1ccc(Cl)cc1)C1=NCCCN12	nt	2.6µM*	-1	5.2µM*	nt	nt
COc1ccccc1N1CCN(Cc2nc(-c3ccc(F)cc3)oc2C)CC1	-2	?	0	18µM*	12%	-24%
CC(C)(C)c1cc(OC(=O)C2CCCC2)ccc1O	?	5.2µM*	-1	3.7µM*	11µM*	?
CC1CCN(S(=O)(=O)c2ccc3c(c2)c(=O)c(C(=O)NC(C)c2ccccc2)cn3C)CC1 (stereo not drawn)	nt	?	-5	23µM*	nt	nt
C[N+](C)(CC#CCCCCCCC#CC[N+](C)(C)Cc1ccccc1)Cc1ccccc1	nt	nt	-8	nt	nt	nt
CC1(OC(=O)CCc2ccccc2)C(=O)C=C2C=C(c3ccc(C#N)cc3)N(CC3CC3)C=C2C1=O (stereo not drawn)	-16	15µM*	1	?	-1%	-15%
CCOc1ccc(S(=O)(=O)N2CCCCC2)c2ccccc12	12	18µM*	2	21µM*	-5%	?
CN(C)c1ccc(NC(=O)/C=C/c2ccccc2Cl)cc1	-14	?	3	?	-10%	0.056µM*
COc1ccccc1/C=C/C=N/NC(=O)CN1CCN(S(=O)(=O)c2ccc(C)cc2)CC1	?	?	-7	?	?	16µM*
CC12CN3CC(C)(CN(C1)C3c1cc(Br)ccc1O)C2=O (stereo not drawn)	-6	3%	-4	?	0%	-14%
COc1cccc(Cn2c(CNC(=O)c3cc([N+](=O)[O-])ccc3Cl)nc3cccnc32)c1	nt	16µM*	-5	?	nt	nt
COc1ccccc1-c1ncn(Cc2cccc(-c3ccccc3)c2)c1-c1cc(C)cc(C)c1	nt	?	3	15µM*	nt	nt
SMILES	IL1B secr inh	TDP1 cell CPT	LDHA block	TDP1 cell noCPT	VP16 counter	RORg inh
CCc1nc2ccc(C(=O)NCc3ccc4c(c3)OCO4)cn2c1N(CC)CCOC	-15	?	-3	?	nt	nt
CN1CCOC(CNC(=O)Cc2ccccc2F)C1 (stereo not drawn)	nt	nt	2	nt	nt	nt
O=C(c1ccc(CSc2nc3ccncc3[nH]2)cc1)N1CCCCCC1	48	?	-1	?	?	3%
CCOc1ccc(CCN2C(=O)C(=O)N([C@@H](Cc3ccccc3)CN3CCC[C@@H]3CN3C(=O)C(=O)NC[C@@H]3Cc3ccc(O)cc3)C[C@@H]2Cc2ccccc2)cc1	3	-5%	-3	11%	nt	nt
Cc1ccc2c(c1)[C@H]1[C@H](CO2)[C@H](c2ccccc2)[C@]2(C)C(=O)N(Cc3ccc(Cl)cc3)CC(=O)N12	-18	?	-1	15µM*	nt	nt
O=[N+]([O-])c1ccc(Oc2ccc(S(=O)(=O)Nc3ccccc3)cc2)cc1	-72*	?	0	10µM*	?	25%
CCOC(=O)C1=C(C)N=C2SC(C(=O)OC)=CC(=O)N2C1c1ccc(OC)cc1 (stereo not drawn)	-17	?	-3	?	?	1.8µM*
COc1ccccc1CNC(=O)Cn1ncc2c3ccccc3n(Cc3ccccc3C)c2c1=O	nt	7.3µM*	-14	16µM*	nt	nt
O=C(CSc1nc2ccccc2n1Cc1ccc(F)c(Cl)c1)N1CCN(c2ccc(F)cc2)CC1	nt	18µM*	-7	9.2µM*	nt	nt
O=C(/C=C/c1c(F)cccc1Cl)c1ccc(F)cc1	-2	21µM*	0	26µM*	?	?
CCOC(=O)C(=CNc1ccc(NC2=NCC(C)(C)S2)cc1)C(=O)OCC	?	18µM*	12	9.2µM*	10%	-61%
CC1CC(C)CN(C(=O)Cn2c(SCC(=O)N3CCc4ccccc4C3)nc3ccccc32)C1 (stereo not drawn)	-24	?	-2	21µM*	-2%	?
CCCc1ccc(C(NC(=O)Cn2c(=O)c3c(ncn3C)n(C)c2=O)C(C)C)cc1 (stereo not drawn)	nt	nt	-1	nt	nt	nt
Cc1ccc(-c2nc3ccc(C(=O)N4CCC(CC(=O)NCCN5CCOCC5)CC4)cc3o2)cc1	nt	nt	0	nt	nt	nt
CC1=C2C3OC(=O)C(C)C3CCC2(C)C=C(Br)C1=O (stereo not drawn)	-13	-11%	-3	21µM*	nt	nt
CCN(CC)C(CNC(=O)/C=C/c1cccs1)c1ccccc1 (stereo not drawn)	nt	nt	3	nt	nt	nt
CCN(CC)S(=O)(=O)c1cc(NC(=O)c2ccc3c(c2)NC(=O)C(C)S3)ccc1C (stereo not drawn)	-58*	21µM*	-1	21µM*	nt	nt
COc1ccc(C2C(=O)N(C3CCCCCC3)CC(=O)N2CCC2=CCCCC2)cc1 (stereo not drawn)	nt	23µM*	3	15µM*	nt	nt
COC(=O)C1=C(C)NC(=S)NC1c1ccc(-c2cccc(Cl)c2)o1 (stereo not drawn)	9	15%	-1	-4%	?	14µM*
COc1ccc(NC(=O)Nc2ccc3nccnc3c2)cc1	-30	26µM*	3	21µM*	-19%	9%
